# MITF TRPM1 HTS – MITF TRPM1 promoter activation in melanoma cells; SK-MEL-5 TRPM1-promoter luciferase, 24 h; % of positive control, neutral wells = 0; activation, % at 12.5 µM; 300,000 compounds, 0.75% hits; AID 588334;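 active = mean activation of at least 80% with every replicate also reaching 80%; inconclusive = mean reaches 80% but some replicate falls short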;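 note: 0% = neutral control wells and 100% = parthenolide positive control wells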
# Wnt bcat act – activates Wnt/beta-catenin signaling in a reporter cell assay; activator, plate reader; activation, % at 9.35 µM; 300,000 compounds, 1.2% hits; in the data active = activation above about 30%, passing the limit was not always enough; inconclusive = no clear call, values can overlap the other calls;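 note: 0% = neutral control wells and 100% = positive control wells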
# APOBEC3A inh – inhibitors of human APOBEC3A DNA deaminase. inhibition, % at 20 µM. recombinant A3A, FAM/TAMRA ssDNA deamination fluorescence. AID 493011. P31941. 330,000 compounds, 0.41% hits;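 active = at least 40% inhibition at 20 µM here, with at most 30% in a related deaminase screen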;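 note: plate controls were A3A with DMSO for no effect and wells lacking A3A enzyme for full effect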
# Target sequence (P31941 whole entry, looked up): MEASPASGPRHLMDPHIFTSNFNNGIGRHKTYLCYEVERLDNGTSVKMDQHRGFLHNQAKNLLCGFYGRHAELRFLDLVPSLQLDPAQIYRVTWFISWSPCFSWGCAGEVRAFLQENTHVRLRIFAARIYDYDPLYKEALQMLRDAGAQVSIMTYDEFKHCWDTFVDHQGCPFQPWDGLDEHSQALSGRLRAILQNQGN
# PHOSPHO1 inh – PHOSPHO1 (human) inhibition; Q8TCT1; inhibition, % at 13.3 µM; recombinant PHOSPHO1, absorbance phosphatase assay; 290,000 compounds, 1.1% hits; AID 1565; in the data active = inhibition above about 60%
# APOBEC3G inh – blocks human APOBEC3G single-stranded DNA deamination. Q9HC16. recombinant A3G, ssDNA deamination FAM/TAMRA fluorescence. inhibition, % at 20 µM. 330,000 compounds, 0.28% hits. AID 493012;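 active = inhibition of at least 40% at 20 µM, with no more than 30% in the related APOBEC3A deaminase screen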;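 note: plate controls were DMSO wells with A3G for no effect and wells lacking A3G enzyme for full effect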
# Target sequence (Q9HC16 whole entry, looked up): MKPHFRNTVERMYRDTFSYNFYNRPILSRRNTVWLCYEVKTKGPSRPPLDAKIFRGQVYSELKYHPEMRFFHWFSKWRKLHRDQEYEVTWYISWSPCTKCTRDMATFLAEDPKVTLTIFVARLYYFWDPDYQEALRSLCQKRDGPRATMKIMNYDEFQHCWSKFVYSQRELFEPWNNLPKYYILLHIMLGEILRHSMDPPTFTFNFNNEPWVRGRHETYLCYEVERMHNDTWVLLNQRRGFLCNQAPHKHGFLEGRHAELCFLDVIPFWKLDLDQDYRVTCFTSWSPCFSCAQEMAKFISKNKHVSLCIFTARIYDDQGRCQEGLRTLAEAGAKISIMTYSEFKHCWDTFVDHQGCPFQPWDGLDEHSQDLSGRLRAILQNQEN
# esBAF inh – SWI/SNF esBAF complex inhibition. mouse ES cells, Bmi1-luciferase knock-in reporter, 24 h; 100% = twice the neutral-well signal. reporter increase, % at 12.5 µM. 350,000 compounds, 2% hits; in the data active = activation above about 40%; inconclusive = no clear call, values can overlap the other calls;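 note: 0% = median of the plate's neutral control wells and 100% = double that signal; a rise in the Bmi1 reporter signal indicates esBAF inhibition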
# Active calls of the source: *; ? = inconclusive; / = no result shown. This is a sample that favours compounds with a hit; in the whole collection about 3.6% have one here.
SMILES,MITF TRPM1 HTS,Wnt bcat act,APOBEC3A inh,PHOSPHO1 inh,APOBEC3G inh,esBAF inh
COc1cc(C)ccc1OCCCOc1ccccc1Cl,126*,/,-5,39,1,71*
O=C(Nc1ccc(CSc2ccccc2)cc1)c1ccco1,59,29,-9,33,-9,52*
O=C(Nc1ccccc1)N[C@H]1CC[C@H](CCNS(=O)(=O)c2cccc(F)c2)O[C@@H]1CO,/,/,/,/,/,-2
COc1cc(/C=N/NC(=O)c2cccnc2)ccc1OC(=O)c1ccc2c(c1)OCO2,-2,46*,-2,33,-1,/
Cc1c(Cl)c(-c2n[nH]c(=S)n2Cc2ccco2)nn1C,0,/,1,80*,32,-1
Cc1cc(-c2n[nH]c(=S)n2/N=C/c2ccc(Br)s2)n[nH]1,3,/,-4,49,40,/
CN1CCN(/N=C/c2ccc(OCc3ccccc3)cc2)CC1,85*,16,-4,24,-8,40
CCC(=O)N1CCN(c2ccc(NC(=O)c3ccc4c(c3)OCO4)cc2)CC1,/,/,-3,17,-1,3
CCNC(=O)c1ccc(NS(=O)(=O)c2ccc3[nH]c(=O)[nH]c3c2)cc1,4,-4,-1,4,-3,/
CCCCCCn1nc(C(=O)OCC(=O)c2c(N)n(C)c(=O)n(C)c2=O)c2ccccc2c1=O,-4,-1,3,61*,-8,10
O=C(Nc1ccc(NC(=O)c2ccccc2Cl)nc1)c1ccco1,55,9,-3,36,-10,54*
CCc1nonc1NC(=O)c1oc2cc(C)c(C)cc2c1C,86*,25,13,7,3,13
O=C(Cn1nnc(N2CCOCC2)n1)NN=Cc1ccccc1Cl,/,-2,/,/,/,/
O=C(Nc1ccccc1)Nc1ccc2c(c1)[C@@H]1C[C@@H](CC(=O)N3CCOCC3)O[C@@H](CO)[C@@H]1O2,/,/,/,/,/,5
Cc1cc(C(=O)CSc2nc3ccc(Cl)cc3[nH]2)c(C)n1CC1CCCO1 (stereo not given),-19,/,3,100*,-6,/
COc1cccc(CNc2ccc(F)c(Cl)c2)c1O,88*,/,-3,/,-6,25
C[C@@H]1CN([C@H](C)CO)C(=O)c2cc(-c3cccc(F)c3)cnc2O[C@H]1CN(C)Cc1ccccc1,/,/,/,/,/,0
COc1cn(-c2ccccc2)nc1C(=O)Nc1ccccc1,22,15,-2,36,-7,60*
O=C(C[C@H]1CC[C@@H]2[C@H](COC[C@@H](O)CN2C(=O)Nc2ccc(Cl)cc2)O1)N1CCCCC1,/,/,/,/,/,15
Cc1ccc(COc2ccccc2C(=S)N2CCCC2)cc1,19,2,-3,-127,0,55*
CC(C)=CC(=O)Nc1ccc(Br)cc1,107*,-3,0,0,-1,66*
COCCn1c(=S)[nH]c2ccc(N(C)C)cc2c1=O,/,/,-5,98*,-5,-6
O=C(c1cc2ccccc2oc1=O)N1CCOCC1,63,35*,1,35,5,49*
CC[n+]1ccc(C[n+]2ccccc2)c2ccccc21,8,-1,/,88*,/,/
O=C(Nc1cccc(F)c1)c1ccco1,21,3,0,-21,-6,45*
SMILES,MITF TRPM1 HTS,Wnt bcat act,APOBEC3A inh,PHOSPHO1 inh,APOBEC3G inh,esBAF inh
CC(C)=CC(=O)Nc1ccc(OCc2ccccc2)cc1,64,41*,0,3,-5,50*
C[C@H](CO)N1C[C@H](C)[C@H](CN(C)CC2CC2)Oc2cc(C#Cc3cccc(F)c3)ccc2S1(=O)=O,/,/,/,/,/,-5
O=C(NC1CC1)c1cc(=O)c2ccccc2o1,-9,/,-3,24,-3,-1
Cc1ccn(CC(=O)NC2CC(C)(C)Cc3c2cnn3-c2ccc(F)cc2)n1 (stereo not given),61,-2,-2,30,-6,42*
COc1ccc(C(CNC(=O)c2cccn2C)N2CCOCC2)cc1 (stereo not given),44,18,4,/,6,57*
O=C1C(=C2CCCCC2)SC(=S)N1Cc1ccco1,-13,-4,0,70*,-7,-3
Cc1ccc2c(COC(=O)c3ccccc3F)cc(=O)oc2c1,20,24,-2,35,-5,-15
C[C@@H]1CN([C@@H](C)CO)C(=O)c2cccc(NC(=O)C3CCCCC3)c2O[C@H]1CN(C)S(=O)(=O)c1cn(C)cn1,/,/,/,/,/,0
Cc1ccc(C)c(CSc2nnc(-c3cccnc3)o2)c1,3,/,3,-16,-3,0
COCC#Cc1cnc2c(c1)C(=O)N([C@@H](C)CO)C[C@H](C)[C@H](CN(C)C(=O)Cc1ccncc1)O2,/,/,/,/,/,-2
O=C(C[C@H]1CC[C@@H](NS(=O)(=O)c2ccc(F)cc2)[C@H](CO)O1)NC1CCCCC1,/,/,/,/,/,10
Cc1cccnc1NC(=O)Nc1ccccc1,?,14,2,20,-5,41
O=C(CSc1ncccn1)N1CCCc2ccccc21,2,0,-4,-3,-6,/
CCN1[C@@H]2c3ccc(-c4ccccc4OC)c(=O)n3C[C@H]1[C@H](CO)[C@H]2C(=O)NCc1ccccn1,/,/,/,/,/,4
O=C(Cc1ccccc1)N/N=C/c1cccc([N+](=O)[O-])c1,5,12,0,7,-3,/
CC(=O)Nc1ccc2c(c1)ncn2C,/,-4,3,3,-4,/
O=C(O)C(=O)/C(=C\c1cccc(Cl)c1)c1ccc2ccccc2n1,23,40*,1,17,-2,78*
O=C(CC1CCCC1)Nc1nc2ccccc2[nH]1,/,40*,-7,-4,-10,62*
CCSc1ccc2nnc(-c3cccc(F)c3)n2n1,0,/,23,94*,4,-6
O=C(C[C@@H]1C[C@H]2c3cc(NC(=O)Nc4ccc(C(F)(F)F)cc4)ccc3O[C@H]2[C@@H](CO)O1)NCC1CC1,/,/,/,/,/,-5
CCSc1nnc(NC(=O)CSc2nc3c(cc2C#N)CCCC3)s1,79,28,-7,3,-10,11
O=C(NCc1ccco1)c1ccccc1-c1nc(-c2ccc(F)cc2)no1,-3,3,3,0,2,-5
CNc1nc(-c2ccccc2)[n+](-c2ccc(C)cc2)s1,5,/,/,90*,/,/
CNc1nc2c(-c3ccc(Cl)cc3)nnn2c2ccccc12,-14,-6,1,23,-6,7
Cc1nc(C)c(-c2csc(Nc3ncccc3C)n2)s1,36,15,0,1,-1,55*
COc1cccc(N2CCN(c3cnc4ccccc4n3)CC2)c1,50,8,-2,28,-7,/
COc1ccccc1-c1ccc(NC2CCCCC2)nn1,83*,/,1,-10,-5,/
CCOc1ccc(/C=C/C(=O)c2ccccc2)cc1,?,?,4,32,-4,?

# High-throughput results deposited in PubChem BioAssay by several laboratories.
